PubChem BioAssay AID1159580 (chemical genetic matrix, 2015)
Hit rate of the full screen: of about 5,500 compounds, about 2,000 (36%) were called active. Roughly 18% stayed inconclusive and do not appear here. The list shows a part of the results. Unmarked numbers belong to inactive results. Rule as the data show it: active = normalized growth mostly below about 0.91 (no sharp cut-off); inconclusive = no clear call, values can overlap the other calls; inactive = mostly above about 0.92.

Assay: chemical genetic growth profiling, strain panel (AID 1159580);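 also: tested at 20 µM; growth read once vehicle control cultures reached saturation at 30 °C; 1 = growth at the plate median or of vehicle wells; lower values mean less growth of the strain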
Details: growth OD
[1] = S. cerevisiae deletion strains, locus YDL101C, strain DUN1, active compounds read low
[2] = S. cerevisiae deletion strains, locus YHR030C, strain SLT2, active compounds read low

COc1c([N+](=O)[O-])cc(C(F)(F)F)cc1[N+](=O)[O-]
normalized growth (S. cerevisiae deletion strains, locus YAL013W, strain DEP1, active compounds read low): 0.978 | normalized growth (S. cerevisiae deletion strains, locus YBR229C, strain ROT2, active compounds read low): 1.01 | normalized growth [1]: 0.982 | normalized growth (S. cerevisiae deletion strains, locus YDR150W, strain NUM1, active compounds read low): 0.964 | normalized growth (S. cerevisiae deletion strains, locus YEL061C, strain CIN8, active compounds read low): 1.01 | normalized growth (S. cerevisiae deletion strains, locus YGR078C, strain PAC10, active compounds read low): 0.975 | normalized growth [2]: 0.732 | normalized growth (S. cerevisiae deletion strains, locus YHR087W, strain rtc3, active compounds read low): 1.04 | normalized growth (S. cerevisiae deletion strains, locus YJR043C, strain POL32, active compounds read low): 0.966 | normalized growth (S. cerevisiae deletion strains, locus YJR075W, strain HOC1, active compounds read low): 1.03 | normalized growth (S. cerevisiae deletion strains, locus YKL190W, strain CNB1, active compounds read low): 0.998 | normalized growth (S. cerevisiae deletion strains, locus YLR039C, strain RIC1, active compounds read low): 0.486 (active) | normalized growth (S. cerevisiae deletion strains, locus YLR058C, strain SHM2 (second series), active compounds read low): 1.02 | normalized growth (S. cerevisiae deletion strains, locus YLR085C, strain ARP6, active compounds read low): 0.823 | normalized growth (S. cerevisiae deletion strains, locus YLR262C, strain YPT6, active compounds read low): 0.453 (active) | normalized growth (S. cerevisiae deletion strains, locus YML094W, strain GIM5, active compounds read low): 0.903 | normalized growth (S. cerevisiae deletion strains, locus YMR219W, strain ESC1, active compounds read low): 1 | normalized growth (S. cerevisiae deletion strains, locus YMR263W, strain SAP30, active compounds read low): 0.971 | normalized growth (S. cerevisiae deletion strains, locus YNL128W, strain TEP1, active compounds read low): 0.976 | normalized growth (S. cerevisiae deletion strains, locus YNL153C, strain GIM3, active compounds read low): 0.985 | normalized growth (S. cerevisiae deletion strains, locus YNL298W, strain CLA4 (second series), active compounds read low): 0.946 | normalized growth (S. cerevisiae deletion strains, locus YNL322C, strain KRE1, active compounds read low): 0.971 | normalized growth (S. cerevisiae deletion strains, locus YNR030W, strain Alg12, active compounds read low): 0.975 | normalized growth (S. cerevisiae deletion strains, locus YPL055C, strain LGE1, active compounds read low): 0.989 | normalized growth (S. cerevisiae deletion strains, locus YPL241C, strain CIN2, active compounds read low): 0.95 | normalized growth (S. cerevisiae deletion strains, locus YPR135W, strain CTF4, active compounds read low): 0.902 | normalized growth (S. cerevisiae strains, strain wild type, active compounds read low): 0.979

COc1ccc(Oc2ccc([N+](=O)[O-])cc2C(=O)O/N=C(/N)c2ccc(C(F)(F)F)cc2)cc1
normalized growth (S. cerevisiae deletion strains, locus YAR019C, strain CDC15, active compounds read low): 1 | normalized growth (S. cerevisiae deletion strains, locus YBL105C, strain PKC1, active compounds read low): 0.991 | normalized growth (S. cerevisiae deletion strains, locus YBR135W, strain CKS1, active compounds read low): 0.991 | normalized growth (S. cerevisiae deletion strains, locus YBR136W, strain MEC1, active compounds read low): 0.996 | normalized growth (S. cerevisiae deletion strains, locus YBR160W, strain CDC28, active compounds read low): 0.997 | normalized growth (S. cerevisiae deletion strains, locus YDL017W, strain CDC7, active compounds read low): 1 | normalized growth (S. cerevisiae deletion strains, locus YDL028C, strain MPS1, active compounds read low): 1 | normalized growth [1]: 0.988 | normalized growth (S. cerevisiae deletion strains, locus YDL108W, strain KIN28, active compounds read low): 0.99 | normalized growth (S. cerevisiae deletion strains, locus YDL132W, strain cdc53, active compounds read low): 0.982 | normalized growth (S. cerevisiae deletion strains, locus YDL214C, strain PRR2, active compounds read low): 1.01 | normalized growth (S. cerevisiae deletion strains, locus YDR052C, strain DBF4, active compounds read low): 1 | normalized growth (S. cerevisiae deletion strains, locus YDR054C, strain cdc34, active compounds read low): 0.99 | normalized growth (S. cerevisiae deletion strains, locus YDR226W, strain ADK1, active compounds read low): 0.987 | normalized growth (S. cerevisiae deletion strains, locus YDR477W, strain SNF1, active compounds read low): 0.999 | normalized growth (S. cerevisiae deletion strains, locus YER123W, strain YCK3, active compounds read low): 0.983 | normalized growth (S. cerevisiae deletion strains, locus YER133W, strain GLC7, active compounds read low): 1 | normalized growth (S. cerevisiae deletion strains, locus YFL009W, strain cdc4, active compounds read low): 0.998 | normalized growth (S. cerevisiae deletion strains, locus YFL029C, strain CAK1, active compounds read low): 1 | normalized growth (S. cerevisiae deletion strains, locus YFR003C, strain YPI1, active compounds read low): 1.01 | normalized growth (S. cerevisiae deletion strains, locus YFR019W, strain FAB1, active compounds read low): 1 | normalized growth (S. cerevisiae deletion strains, locus YFR028C, strain CDC14, active compounds read low): 0.998 | normalized growth (S. cerevisiae deletion strains, locus YGR040W, strain KSS1, active compounds read low): 1 | normalized growth (S. cerevisiae deletion strains, locus YGR052W, strain FMP48, active compounds read low): 1.01 | normalized growth (S. cerevisiae deletion strains, locus YGR092W, strain DBF2, active compounds read low): 1.03 | normalized growth [2]: 0.92 | normalized growth (S. cerevisiae deletion strains, locus YHR079C, strain IRE1, active compounds read low): 1 | normalized growth (S. cerevisiae deletion strains, locus YHR082C, strain KSP1, active compounds read low): 1.11 | normalized growth (S. cerevisiae deletion strains, locus YHR205W, strain SCH9, active compounds read low): 0.991 | normalized growth (S. cerevisiae deletion strains, locus YIL147C, strain SLN1, active compounds read low): 1 | normalized growth (S. cerevisiae deletion strains, locus YJL095W, strain BCK1, active compounds read low): 1 | normalized growth (S. cerevisiae deletion strains, locus YJL128C, strain PBS2, active compounds read low): 0.957 | normalized growth (S. cerevisiae deletion strains, locus YJL157C, strain FAR1, active compounds read low): 1.02 | normalized growth (S. cerevisiae deletion strains, locus YJR016C, strain ILV3, active compounds read low): 1 | normalized growth (S. cerevisiae deletion strains, locus YJR066W, strain TOR1 (second series), active compounds read low): 0.964 | normalized growth (S. cerevisiae deletion strains, locus YJR066W, strain TOR1, active compounds read low): 1.07 | normalized growth (S. cerevisiae deletion strains, locus YKL048C, strain ELM1, active compounds read low): 0.995 | normalized growth (S. cerevisiae deletion strains, locus YKL067W, strain YNK1, active compounds read low): 0.999 | normalized growth (S. cerevisiae deletion strains, locus YKL101W, strain HSL1, active compounds read low): 0.998 | normalized growth (S. cerevisiae deletion strains, locus YKL193C, strain SDS22, active compounds read low): 1 | normalized growth (S. cerevisiae deletion strains, locus YKL203C, strain TOR2, active compounds read low): 1.03 | normalized growth (S. cerevisiae deletion strains, locus YLR113W, strain HOG1, active compounds read low): 0.919 | normalized growth (S. cerevisiae deletion strains, locus YLR133W, strain CKI1, active compounds read low): 1.01 | normalized growth (S. cerevisiae deletion strains, locus YLR403W, strain SFP1, active compounds read low): 1.01 | normalized growth (S. cerevisiae deletion strains, locus YML070W, strain DAK1, active compounds read low): 1.01 | normalized growth (S. cerevisiae deletion strains, locus YMR001C, strain CDC5, active compounds read low): 1.01 | normalized growth (S. cerevisiae deletion strains, locus YMR205C, strain PFK2 (second series), active compounds read low): 0.989 | normalized growth (S. cerevisiae deletion strains, locus YMR277W, strain FCP1, active compounds read low): 1.01 | normalized growth (S. cerevisiae deletion strains, locus YNL006W, strain LST8, active compounds read low): 1 | normalized growth (S. cerevisiae deletion strains, locus YNL020C, strain ARK1, active compounds read low): 1.02 | normalized growth (S. cerevisiae deletion strains, locus YNL161W, strain CBK1, active compounds read low): 0.994 | normalized growth (S. cerevisiae deletion strains, locus YNL183C, strain NPR1, active compounds read low): 1.04 | normalized growth (S. cerevisiae deletion strains, locus YNL207W, strain RIO2, active compounds read low): 1 | normalized growth (S. cerevisiae deletion strains, locus YNL222W, strain SSU72, active compounds read low): 0.997 | normalized growth (S. cerevisiae deletion strains, locus YNL307C, strain MCK1 (second series), active compounds read low): 1 | normalized growth (S. cerevisiae deletion strains, locus YOL078W, strain AVO1, active compounds read low): 1 | normalized growth (S. cerevisiae deletion strains, locus YOL136C, strain PFK27, active compounds read low): 1.01 | normalized growth (S. cerevisiae deletion strains, locus YOR061W, strain CKA2, active compounds read low): 1.01 | normalized growth (S. cerevisiae deletion strains, locus YOR119C, strain RIO1, active compounds read low): 1.06 | normalized growth (S. cerevisiae deletion strains, locus YOR231W, strain MKK1, active compounds read low): 0.985 | normalized growth (S. cerevisiae deletion strains, locus YOR329C, strain SCD5, active compounds read low): 1 | normalized growth (S. cerevisiae deletion strains, locus YPL031C, strain PHO85, active compounds read low): 0.988 | normalized growth (S. cerevisiae deletion strains, locus YPL153C, strain RAD53, active compounds read low): 0.995 | normalized growth (S. cerevisiae deletion strains, locus YPL204W, strain HRR25, active compounds read low): 1.01 | normalized growth (S. cerevisiae deletion strains, locus YPL209C, strain IPL1, active compounds read low): 1 | normalized growth (S. cerevisiae deletion strains, locus YPL256C, strain CLN2, active compounds read low): 0.927 | normalized growth (S. cerevisiae deletion strains, locus YPR025C, strain CCL1, active compounds read low): 0.999 | normalized growth (S. cerevisiae deletion strains, locus YPR106W, strain ISR1, active compounds read low): 0.993 | normalized growth (S. cerevisiae deletion strains, locus YPR111W, strain DBF20, active compounds read low): 0.986 | normalized growth (S. cerevisiae deletion strains, strain NNK1, active compounds read low): 0.982 | normalized growth (S. cerevisiae deletion strains, strain TSCII, active compounds read low): 1
